Experimental data published in PubChem BioAssay (NCI).
Where “and” joins values, the source holds several entries; their conditions need not be identical. Identical values can stand only once. This is part of a sample that, as a whole, favours compounds with a hit. Of some 83,000 tested, about 20% had one in any assay.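 The endpoint reported here, percent growth, reads 100 for growth as untreated, 0 for no net growth and -100 for all cells dead.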 Calls of active or inactive are those of the source. Rule for the calls: active = growth percent below 10; inactive = the rest.

Tests used:
Assay in all cases: NCI-60 one-dose screen, 48 h (100 = growth as untreated, 0 = no growth, -100 = all killed)
Details in all cases: 10 µM
T-47D breast = tested on: T-47D breast
BT-549 breast = tested on: BT-549 breast
MDA-MB-435 melanoma = tested on: MDA-MB-435 melanoma
SW-620 colon = tested on: SW-620 colon
MCF7 breast = tested on: MCF7 breast
HCT-116 colon = tested on: HCT-116 colon
HCC-2998 colon = tested on: HCC-2998 colon
KM12 colon = tested on: KM12 colon
MDA-MB-468 breast = tested on: MDA-MB-468 breast

Measured: growth

COc1cc(/C=N/NC(=O)c2ccc3nc(-c4ccc(Cl)cc4)[nH]c3c2)cc(OC)c1OC
active: T-47D breast -58.6% | BT-549 breast -81.5% | MDA-MB-435 melanoma -67.3% | SW-620 colon -22.1% | MCF7 breast -72.8% | HCT-116 colon -67.5% | HCC-2998 colon -39.7% | KM12 colon -33%
107% (inactive) and -89.3% (active): MDA-MB-468 breast

CCCSc1nc(NC2CC2)c(C#N)c(-c2ccc(OC)cc2)n1
inactive: T-47D breast 88.8% | BT-549 breast 88.1% | MDA-MB-435 melanoma 106% | SW-620 colon 105% | MCF7 breast 103% | HCT-116 colon 74.1% | HCC-2998 colon 115% | KM12 colon 107% | MDA-MB-468 breast 139%

C=C(C)[C@@H]1CC[C@]2(C(=O)OC)CC[C@]3(C)[C@H](CC[C@@H]4[C@@]5(C)CC[C@H](N)C(C)(C)[C@@H]5CC[C@]43C)[C@@H]12
active: T-47D breast -73.3% | BT-549 breast -63.6% | MDA-MB-435 melanoma -97% | SW-620 colon -75.6% | MCF7 breast -85.4% | HCT-116 colon -98.3% | HCC-2998 colon -93.6% | KM12 colon -82.3% | MDA-MB-468 breast -97.2%

CCOP(=O)(OCC)O[C@H]1CCC(=O)[C@@H]2[C@H]1[C@H]1C[C@@H]3[C@@]4(C)CCCC(C)(C(=O)OC)[C@@H]4CC[C@@]23C=C1C(C)C (some centres undefined)
active: MDA-MB-468 breast 7.96%
inactive: T-47D breast 42.1% | BT-549 breast 54.9% | MDA-MB-435 melanoma 52% | SW-620 colon 56.1% | MCF7 breast 33.2% | HCT-116 colon 32.8% | HCC-2998 colon 58.9% | KM12 colon 50.9%

COC(=O)C[C@](O)(CCCC(C)(C)O)C(=O)O[C@H]1C(OC)=C[C@@]23CCC(=O)N2CCc2cc4c(cc2[C@@H]13)OCO4
inactive: T-47D breast 89.8% | BT-549 breast 118% | MDA-MB-435 melanoma 104% | SW-620 colon 91.9% | MCF7 breast 87.3% | HCT-116 colon 89.7% | HCC-2998 colon 88% | KM12 colon 98.3% | MDA-MB-468 breast 81.1%

O=c1[nH]c2ccccc2cc1CSc1ccc(Nc2nccc(-c3ccc(C(F)(F)F)cc3)n2)cc1
active: HCT-116 colon 6.96% | MDA-MB-468 breast -17.5%
inactive: T-47D breast 18.8% | BT-549 breast 31.7% | MDA-MB-435 melanoma 63.3% | SW-620 colon 31% | MCF7 breast 25.3% | HCC-2998 colon 48.1% | KM12 colon 46.8%

N#Cc1ccc(-c2nn(-c3ccc(C(=O)O)cc3)cc2CNc2cccc(Br)c2)cc1
inactive: T-47D breast 35.4% | MDA-MB-435 melanoma 59% | SW-620 colon 61.2% | MCF7 breast 48.2% | HCT-116 colon 19.9% | KM12 colon 22.4% | MDA-MB-468 breast 66%
active: BT-549 breast 1.51% | HCC-2998 colon 4.19%

CN1CCN(c2ccc(C(=O)/C=C/c3cc(Br)ccc3F)cc2)CC1
inactive: T-47D breast 59.8% | BT-549 breast 59.3%
active: MDA-MB-435 melanoma 1.57% | SW-620 colon -25.7% | MCF7 breast 2.37% | HCT-116 colon 1.2% | HCC-2998 colon -63.2% | KM12 colon 8.8% | MDA-MB-468 breast -13.3%

COc1ccc(-c2ccc(/C=N/NC(=O)c3[nH]c4ccc(Br)cc4c3-c3ccccc3)o2)cc1
active: MDA-MB-435 melanoma -45.1% | MDA-MB-468 breast -2.91%
inactive: T-47D breast 37.4% | BT-549 breast 75.6% | SW-620 colon 32.4% | MCF7 breast 10.3% | HCT-116 colon 18.3% | HCC-2998 colon 63% | KM12 colon 39.8%

O=C(Nc1ccc(F)c(Cl)c1)c1cc(-c2ccc(F)cc2F)ccc1O
active: T-47D breast -6.69% | BT-549 breast -37.6% | MDA-MB-435 melanoma 0.745% | SW-620 colon 6.07% | MCF7 breast -16.1% | HCT-116 colon 9.19% | HCC-2998 colon 4.97% | KM12 colon -16% | MDA-MB-468 breast -44.4%

Cc1ccc(/C(N)=N/c2sc(-c3ccccc3)nc2-c2ccccc2)cc1
inactive: T-47D breast 58.3% | BT-549 breast 88.4% | MDA-MB-435 melanoma 79.6% | SW-620 colon 79.4% | MCF7 breast 55.9% | HCT-116 colon 53.5% | HCC-2998 colon 79.8% | KM12 colon 41.4% | MDA-MB-468 breast 75.6%

O=C(CSc1nnc(-c2c[nH]c3ccccc23)n1-c1ccccc1)c1ccccc1
inactive: T-47D breast 83.5% | BT-549 breast 62.2% | MDA-MB-435 melanoma 87.2% | SW-620 colon 76.1% | MCF7 breast 36.2% | HCT-116 colon 38% | HCC-2998 colon 83.1% | KM12 colon 69.5% | MDA-MB-468 breast 77.2%

COc1cccc(/C=C2\N=C(C)N(CCc3ccc(S(N)(=O)=O)cc3)C2=O)c1
inactive: T-47D breast 97.3% | BT-549 breast 100% | MDA-MB-435 melanoma 114% | SW-620 colon 105% | MCF7 breast 95.2% | HCT-116 colon 97.8% | HCC-2998 colon 117% | KM12 colon 104% | MDA-MB-468 breast 113%

CCCCSc1nc(Nc2ccc(/C(C)=N/NC(N)=S)cc2)c(C#N)c(-c2ccc(F)cc2)n1
active: MDA-MB-468 breast -1.25%
inactive: T-47D breast 46.8% | BT-549 breast 31.5% | MDA-MB-435 melanoma 78.6% | SW-620 colon 67.7% | MCF7 breast 41.3% | HCT-116 colon 36.3% | HCC-2998 colon 66.9% | KM12 colon 60.2%

COc1ccc(-c2cc(C(=O)N=Nc3c(O)[nH]c4ccc(F)cc34)c3ccccc3n2)cc1
inactive: T-47D breast 75.9% | BT-549 breast 86.3% | MDA-MB-435 melanoma 65.2% | SW-620 colon 41.1% | MCF7 breast 23.6% | HCT-116 colon 39.7% | HCC-2998 colon 91.1% | KM12 colon 81.3% | MDA-MB-468 breast 44.2%

COc1cc(C2CC(c3ccc(C)cc3)=Nc3c(N)nc(N)nc3N2)ccc1Oc1nc(Nc2ccc(F)cc2)nc(N(C)C)n1 (centres undefined)
active: MCF7 breast 5.19% | HCT-116 colon 6.7%
inactive: T-47D breast 64.5% | BT-549 breast 65.4% | MDA-MB-435 melanoma 63.2% | SW-620 colon 58.8% | HCC-2998 colon 29.9% | KM12 colon 52% | MDA-MB-468 breast 15.6%

O=C1CCC(N2Cc3cc(CC(=O)Nc4ccc(N5CCCCC5)cc4)ccc3C2=O)C(=O)N1 (centres undefined)
inactive: T-47D breast 14.1% | MDA-MB-435 melanoma 70.5% | SW-620 colon 24% | MCF7 breast 59.7% | HCT-116 colon 102% | HCC-2998 colon 34.7% | KM12 colon 41.1%
active: BT-549 breast -9.03% | MDA-MB-468 breast -16.4%

CC(=O)NCC1=C(C)C=C2C(=O)[C@](C)(O)C3(CC3)C(C)=C21
inactive: SW-620 colon 70.1%
active: T-47D breast -11.8% | BT-549 breast -46.5% | MDA-MB-435 melanoma -80% | MCF7 breast 3.29% | HCT-116 colon -45.1% | HCC-2998 colon -79.4% | KM12 colon -5.71% | MDA-MB-468 breast -79.7%

Cc1ccc(S(=O)(=O)c2nc(-c3ccccc3)oc2S(=O)(=O)CC(=O)N2CCCC2)cc1
active: T-47D breast -70.4% | BT-549 breast -24.4% | MDA-MB-435 melanoma -99.3% | SW-620 colon -68.1% | MCF7 breast -40.7% | HCT-116 colon 0.73% | HCC-2998 colon -91.1% | MDA-MB-468 breast -91.8%
inactive: KM12 colon 40.8%

COc1ccc(-c2nc(S(=O)(=O)c3ccc(C)cc3)c(S(C)(=O)=O)o2)cc1
active: T-47D breast -75.7% | BT-549 breast -12.5% | MDA-MB-435 melanoma -97.1% | SW-620 colon -58.5% | MCF7 breast -53.1% | HCT-116 colon -0.211% | HCC-2998 colon -87.6% | KM12 colon -19% | MDA-MB-468 breast -92.9%

Cc1cc(=O)oc2cc(OCCCCOc3ccc(/C=C/C(=O)Nc4ccc(F)c(Cl)c4)cc3)ccc12
inactive: T-47D breast 67.1% | BT-549 breast 93.2% | MDA-MB-435 melanoma 92.7% | SW-620 colon 96.9% | MCF7 breast 77.8% | HCT-116 colon 87.6% | HCC-2998 colon 123% | KM12 colon 91.3% | MDA-MB-468 breast 120%

COc1csc(/C=N/NC(=O)c2[nH]c3ccc(Br)cc3c2-c2ccccc2)c1
inactive: T-47D breast 47.1% | BT-549 breast 31.8% | SW-620 colon 17.9%
active: MDA-MB-435 melanoma -43.6% | MCF7 breast -3.06% | HCT-116 colon -29.4% | HCC-2998 colon 7.87% | KM12 colon 3.46% | MDA-MB-468 breast -18%

O=C(c1ccc([N+](=O)[O-])c([N+](=O)[O-])c1O)n1[nH]c(=O)c2ccccc2c1=O
active: MDA-MB-468 breast 0.114%
inactive: T-47D breast 49.8% | BT-549 breast 51.2% | MDA-MB-435 melanoma 53.7% | SW-620 colon 35.7% | MCF7 breast 30.5% | HCT-116 colon 30.1% | HCC-2998 colon 106% | KM12 colon 72.3%

O=c1[nH]c2ccccc2cc1CSc1ccc(Nc2nccc(-c3ccc4c(c3)OCO4)n2)cc1
inactive: T-47D breast 75.5% | BT-549 breast 65.5% | MDA-MB-435 melanoma 93.6% | SW-620 colon 80.6% | MCF7 breast 56% | HCT-116 colon 84.1% | HCC-2998 colon 95.5% | KM12 colon 74.2% | MDA-MB-468 breast 72.5%

O=c1c2ccccc2nc(COc2ccccc2)n1/N=C/c1ccc(N2CCCC2)cc1
inactive: T-47D breast 57.7% | BT-549 breast 84.8% | MDA-MB-435 melanoma 99.5% | SW-620 colon 109% | MCF7 breast 87.6% | HCT-116 colon 79.5% | HCC-2998 colon 106% | KM12 colon 96.7% | MDA-MB-468 breast 137%

C=C1CC[C@H](C(=C)C)[C@H]2C=C(C)C(=O)C3=C(C(=O)[C@@](C)(O)C3)[C@H]12
active: T-47D breast -59.3% | BT-549 breast -43.7% | MDA-MB-435 melanoma -58% | SW-620 colon -53.3% | MCF7 breast -70.5% | HCC-2998 colon -84.4% | KM12 colon -73.9% | MDA-MB-468 breast -69.5%
inactive: HCT-116 colon 12.2%
